These results are taken from PubChem BioAssay AID1259313 (Sanford-Burnham Center for Chemical Genomics, 2017).

Each structure is given as a SMILES string. Out of some 340,000 compounds screened, about 8,500 (2.5%) were called active. The sample holds actives, similar compounds and a random draw of the others, so the mix is not that of the screen.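 Rule for the calls: active = melting temperature shift of at least 10% of the positive control shift, at one fixed dose; inactive = the rest.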

This assay has as its system Glutamate receptor ionotropic, NMDA 3A (GRIN3A) ligand-binding domain. As to the kind of experiment: NR3A LBD thermal stabilization by compounds – biophysical, differential scanning fluorimetry, uHTS, primary screen (AID 1259313). To be noted: at 25 µM, stronger effect = higher value, 0% = protein alone, 100% = glycine-bound protein.
`COc1cccc(Nc2nc(N)c([N+](=O)[O-])c(NCc3ccco3)n2)c1`: the Tm shift relative to glycine control is -10.5% (inactive).
With `CCOC(=O)CNc1nc2ccccc2n2c(C)nnc12`, the Tm shift relative to glycine control is -9.54% (inactive).
To `CSCCC(NC(=O)c1ccc(Cl)cc1Cl)C(=O)NNC(=O)c1csc(N2CCOCC2)n1` (stereo not drawn) belongs -1.92% (inactive); to `Cc1cc(CN(C)C(=O)c2cc(COc3ccc(C)c(C)c3)on2)n[nH]1`, -0.56% (inactive); to `O=C(O)CSc1ccc(S(=O)(=O)N2CCCC2)cn1`, 0.42% (inactive).
Consider `Brc1ccc(-c2csc(N/N=C/c3ccc4c(c3)OCO4)n2)cc1`, for which the Tm shift relative to glycine control was 23.4% (active).
On to `O=S(=O)(Nc1ccccc1Br)c1cccs1`, for which the Tm shift relative to glycine control is 0.85% (inactive).
With `COc1ccc(CNC(=O)CN2CCC(n3nnc4cc(F)ccc43)CC2)cc1`, the Tm shift relative to glycine control is 0.17% (inactive).
The figure for `COc1ccc(C(=O)NC(Cc2ccc(OC(=O)c3ccc(OC)cc3)cc2)C(=O)O)cc1` (stereo not drawn) is 1.26% (inactive).
The figure for `O=C(Nc1ccc(Cl)c(Cl)c1)N1CC=C(c2ccccc2)CC1` is 12.9% (active).
The figure for `CCOc1ccc(Nc2nc(Cc3nnc(SCC(=O)c4ccc(C)cc4)o3)cs2)cc1` is -12.6% (inactive); for `CCOc1ccccc1NC(=S)C(=C([O-])c1ccc2c(c1)OCCO2)[n+]1ccc(CC)cc1` it is -1.27% (inactive).
For the compound `CC(CNC(=O)Cn1cnc2c(OCc3ccccc3)ncnc21)c1ccccc1` (stereo not drawn), the Tm shift relative to glycine control is 16.8% (active).
For `Cc1ccc(-c2csc(-c3c[nH]c4ccccc34)n2)cc1`, the Tm shift relative to glycine control is 25.6% (active).
In the case of `CCCC(=O)Nc1nc2ccc(NC(=O)c3c(F)c(F)c(OC)c(F)c3F)cc2s1`, the Tm shift relative to glycine control was 17.1% (active).
On to `CCOc1ccc(NC(=O)CCCCCN2C(=O)[C@@H]3Cc4ccccc4CN3C2=O)cc1`, for which the Tm shift relative to glycine control is -0.91% (inactive).
Take `CC(C)(C)C1CCC(=NNC(=O)c2cc(-c3ccccc3)n[nH]2)CC1` (stereo not drawn): the Tm shift relative to glycine control was -5.15% (inactive).
For `O=C(NCCc1c[nH]c2ccccc12)c1cccc(Br)c1`, the Tm shift relative to glycine control is 31.4% (active).
Take `CCC(C(=O)OCC(=O)Nc1ccc(C(=O)Nc2ccc(OC)cc2)cc1)c1ccccc1` (stereo not drawn): the Tm shift relative to glycine control was 22.5% (active).
`COc1cc(/C=N/O)cc(Br)c1OCc1cccc(Cl)c1`: the Tm shift relative to glycine control was 9.46% (inactive).
To `Cc1ccc(S(=O)(=O)N2CCCCC2)cc1NC(=O)c1cccnc1` belongs -0.36% (inactive).
For `CCOc1cc(/C=N/O)cc(Br)c1OC`, the Tm shift relative to glycine control was 10.5% (active).
To `O=C1CC(NNc2ccccc2)C(=O)N1c1cccc(Cl)c1` (stereo not drawn) belongs -0.68% (inactive).
As for `O=C(COC(=O)COc1ccccc1F)Nc1cccc(S(=O)(=O)N2CCCCC2)c1`, the Tm shift relative to glycine control is -3.69% (inactive).
Regarding `COc1cc(/C(=C/c2ccccc2)c2ccccc2)c2c(c1)oc1ccccc12`, the Tm shift relative to glycine control was 3.2% (inactive).
Turning to `Cc1cc2c(cc1C)NC1(C[C@H]3CCC(=O)N4CC[C@@H](C1)[C@@H]34)C(=NC(C)(C)CC(C)(C)C)N2` (stereo partly drawn), the Tm shift relative to glycine control is -6.03% (inactive).
Take `COc1cc(/C=C/C(=O)OCC(=O)Nc2cccc(Oc3ccccc3)c2)ccc1O`: the Tm shift relative to glycine control is 16.3% (active).
On to `CC1=NN(C(N)=S)C(=O)C1N=Nc1cc(Cl)ccc1Cl` (stereo not drawn), for which the Tm shift relative to glycine control is 8.72% (inactive).
Take `O=C(Nc1ccc(NC(=O)c2ccco2)c(Cl)c1)c1cccc([N+](=O)[O-])c1`: the Tm shift relative to glycine control is 24.7% (active).
To `O=C(OC1CCCCC1=O)c1cccc(S(=O)(=O)NCc2ccccc2)c1` (stereo not drawn) belongs -0.25% (inactive); to `COCCN(CCOC)S(=O)(=O)NC[C@H]1O[C@@H](n2cnc3c(N)ncnc32)[C@H](O)[C@@H]1O`, -2.01% (inactive); to `CC(=O)c1cccc(NC(=S)N2CCN(S(C)(=O)=O)CC2)c1`, -1.28% (inactive).
Turning to `Cc1ccccc1NC(=O)c1cc(S(=O)(=O)Nc2cccc(C(=O)O)c2)ccc1Cl`, the Tm shift relative to glycine control is 0% (inactive).
With `Cc1cccc(NC(=O)Nc2ccc3c(c2)OCO3)n1`, the Tm shift relative to glycine control was -1.41% (inactive).
To `COC(=O)C(NS(=O)(=O)c1ccc(F)cc1)c1ccccc1` (stereo not drawn) belongs 0% (inactive); to `Cc1ccccc1Nc1nnc(SCC(=O)c2cc3ccccc3o2)s1`, -23.4% (inactive); to `Cc1cc(NC(=O)Nc2ccc(Cl)cc2)n(-c2ccccc2)n1`, 3.84% (inactive).
To `O=C(CCN1C(=O)c2ccccc2C1=O)NNC(=O)c1ccc(Cl)cc1Cl` belongs -1.46% (inactive); to `CCOC(=O)C1CCN(CC(=O)Nc2ccc(OC)c(S(=O)(=O)N3CCCCC3)c2)CC1`, 0.25% (inactive).
For `COc1ccc(Oc2cn[nH]c2-c2ccc(OC)cc2O)cc1`, the Tm shift relative to glycine control was 17.8% (active).
In the case of `CC1CCN(C2=NC(=O)/C(=C/c3ccc(O)cc3)S2)CC1`, the Tm shift relative to glycine control was -0.54% (inactive).
Take `CCOc1ccc(NC(=O)CSc2nncn2C)cc1`: the Tm shift relative to glycine control is -0.09% (inactive).
As for `O=C(Nc1cccc(Cl)c1)c1cc([N+](=O)[O-])ccc1N1CCN(CCO)CC1`, the Tm shift relative to glycine control was 3.77% (inactive).
To `CC(=O)/C(=N\Nc1ccc(Cl)cc1Cl)Sc1cccc2cccnc12` belongs -8.55% (inactive).
In the case of `COc1ccc(Nc2ccc3ccccc3c2)cc1`, the Tm shift relative to glycine control is 1.95% (inactive).
For the compound `CC1C(=O)Nc2ccc(S(=O)(=O)N3CCN(c4ccccc4F)CC3)cc2NC1=O` (stereo not drawn), the Tm shift relative to glycine control was 0.26% (inactive).
For the compound `COc1ccccc1-c1nnc2n1N=C(c1ccc(OC(F)F)c(OCC3CC3)c1)CS2`, the Tm shift relative to glycine control was 20.6% (active).
As for `CCOC(=O)CNc1nc(Cl)nc(Nc2ccccc2)n1`, the Tm shift relative to glycine control is -0.5% (inactive).
Consider `Cc1cccc(N(CC(=O)N=Nc2c(O)[nH]c3ccccc23)S(C)(=O)=O)c1C`, for which the Tm shift relative to glycine control is -1.51% (inactive).
For the compound `Nc1ccc(Cl)c(S(=O)(=O)Nc2ccccc2Cl)c1`, the Tm shift relative to glycine control is -2.25% (inactive).
Consider `O=C(/C=C/NCc1ccc(F)cc1)c1ccccc1`, for which the Tm shift relative to glycine control is 0.09% (inactive).
To `CCN1C(=O)[C@H]2[C@@H](c3ccc(-c4ccc(F)cc4)cc3)N[C@@](Cc3ccccc3)(C(=O)OC)[C@H]2C1=O` belongs 1.35% (inactive); to `CCCOc1ccc(Cl)cc1Nc1nc(NCCO)nc(N2CCCC2)n1`, 1.78% (inactive).
Regarding `Cc1cc(N=Nc2ccc3ccccc3c2)ccc1O`, the Tm shift relative to glycine control is 28.8% (active).
As for `Cc1c(Cl)cccc1NC(=O)CSc1ccc(-c2cccnc2)nn1`, the Tm shift relative to glycine control was 0.4% (inactive).
Turning to `Cc1cc([N+](=O)[O-])ccc1NC1CCCC1`, the Tm shift relative to glycine control was 12.8% (active).
`NC1=C([N+](=O)[O-])C(c2ccccc2)C2=C(CCCC2=O)O1` (stereo not drawn): the Tm shift relative to glycine control was -0.34% (inactive).
Turning to `O=C1N=C(N2CCc3ccccc3C2)S/C1=C\c1ccc(O)cc1`, the Tm shift relative to glycine control was -10.4% (inactive).
With `CCCOc1ccc(NC(=O)CC2C(=O)N(C)C(=S)N2Cc2ccc3c(c2)OCO3)cc1` (stereo not drawn), the Tm shift relative to glycine control was 23.2% (active).
On to `O=C1CCCC2=C1C(c1ccccc1)n1c(s/c(=C/c3cccc(F)c3)c1=O)=N2` (stereo not drawn), for which the Tm shift relative to glycine control was 2.84% (inactive).
Take `COc1ccc(/C=N/NC(=O)c2ccncc2)cc1CN1CCCc2ccccc21`: the Tm shift relative to glycine control was -8.86% (inactive).
Turning to `CCOC(=O)c1c(-c2ccccc2)oc2cc(Br)c(O)c(C=O)c12`, the Tm shift relative to glycine control is -7.04% (inactive).
Regarding `NS(=O)(=O)c1cccc(NC(=O)CSc2nc3ccccc3n2-c2ccccc2)c1`, the Tm shift relative to glycine control is -3.25% (inactive).
For the compound `O=C(/C=C/c1ccc([N+](=O)[O-])o1)NNC(=O)c1ccc(F)cc1`, the Tm shift relative to glycine control was -1.3% (inactive).
Regarding `CCCC(C(=O)OCCN(CC)CC)(c1ccccc1)c1ccccc1`, the Tm shift relative to glycine control is -1.26% (inactive).
In the case of `O=C(NC(Cc1c[nH]c2ccccc12)C(=O)N/N=C/c1ccc(Br)cc1)c1cccs1` (stereo not drawn), the Tm shift relative to glycine control was 19.7% (active).
To `COC(CNC(=O)Cn1ncc2ccsc2c1=O)OC` belongs -0.44% (inactive).
On to `Cc1cc(NCc2ccco2)n2c(nc3ccccc32)c1C#N`, for which the Tm shift relative to glycine control was 19.7% (active).
As to `CCCOn1c(-n2nc(C)cc2C)nc2ccccc2c1=O`, the Tm shift relative to glycine control was 1.18% (inactive).
As to `COc1ccc2[nH]c(C(=O)Nc3ccccc3Cl)cc2c1`, the Tm shift relative to glycine control is 1.25% (inactive).
As to `O=C(N/N=C/c1ccc(Cl)cc1)c1nc2ccc([N+](=O)[O-])cc2c(=O)[nH]1`, the Tm shift relative to glycine control was 1.51% (inactive).
On to `CC(C)NS(=O)(=O)c1ccc(NC(=O)c2cccnc2)cc1`, for which the Tm shift relative to glycine control is 0.24% (inactive).
Take `O=C(CSc1ccc(-c2ccc(-n3cccn3)cc2)nn1)Nc1ccc([N+](=O)[O-])cc1`: the Tm shift relative to glycine control is 21.1% (active).
To `Cc1ccc(C(=O)/C=C/c2c(C)nn(-c3ccccc3)c2Cl)cc1` belongs -10.2% (inactive); to `Cc1ccc(NC(=O)COC(=O)CN2CCCCCC2=O)c(C)c1`, -0.17% (inactive).
To `O=C(Nc1nnc(SCc2ccccc2Cl)s1)c1cccc([N+](=O)[O-])c1` belongs -14.6% (inactive); to `O=C(NCCc1c[nH]c2ccccc12)C1CCN(Cc2ccc(Br)cc2)CC1`, -4.03% (inactive).
To `CC(/C=N/NC(=O)c1cc(-c2ccc3ccccc3c2)n[nH]1)=C\c1ccco1` belongs 16.4% (active); to `FC(F)(F)c1cccc(N/N=C/c2ccccc2)c1`, 6.56% (inactive).
In the case of `CCNc1nc(NC(C)C)nc(N2CC(=O)N(CC(=O)OCC)C2=N)n1`, the Tm shift relative to glycine control is -4.17% (inactive).
On to `Cc1cc(C)nc(NS(=O)(=O)c2ccc(N/C=C\C(=O)c3cccs3)cc2)n1`, for which the Tm shift relative to glycine control is -2.02% (inactive).
The figure for `COc1cc(C(=O)CCc2ccc3c(c2)OCO3)cc(OC)c1OC` is 0.46% (inactive); for `Cc1ccc(CNC(=O)c2cccc3c2C(=O)c2ccc(N4CCC(C)CC4)cc2S3(=O)=O)cc1` it is 0.32% (inactive); for `COC(=O)c1cn(C)c2ccc(S(=O)(=O)N3CC(C)CC(C)C3)cc2c1=O` (stereo not drawn) it is 1.34% (inactive).
On to `O=C(COC(=O)c1ccccc1Cl)NC1CCCCCCC1`, for which the Tm shift relative to glycine control was 1.11% (inactive).
To `O=C1COc2ccc(C(=O)COC(=O)c3ccccc3Cl)cc2N1` belongs 0% (inactive).
To `Cc1ccccc1-n1nnnc1SCCCC(=O)c1ccc(F)cc1` belongs 3.17% (inactive); to `Cc1ccc(S(=O)(=O)N2CCC3(CC2)OCCO3)c(C)c1`, -0.77% (inactive); to `CC(C)N(C(=O)CSc1nnc(NC2CC2)s1)c1ccccc1`, -1.56% (inactive).
As to `CCCc1cc(=O)oc2c(C)c(OC(C)C(=O)NCC(O)c3ccccc3)ccc12` (stereo not drawn), the Tm shift relative to glycine control was 0% (inactive).
With `COc1ccc(CNC(=O)c2nnn(CC(=O)Nc3cc(C)cc(C)c3)c2N)cc1`, the Tm shift relative to glycine control is 29.7% (active).
The figure for `COc1ccc(NC(=O)Nc2ccc3nc(C)c(C)nc3c2)cc1` is 19% (active).
Take `CCOc1ccc2nc(C(=O)N3CCCC(C)C3)sc2c1` (stereo not drawn): the Tm shift relative to glycine control is 3.03% (inactive).
